# Giardia killer = Small Molecules that selectively kill Giardia lamblia: qHTS. Giardia lamblia trophozoite viability. activity change, % at 7.66 µM, hits read low. hit rate 0.15% among 340,000; in the data active means activity change below about -80%; inconclusive means between about -30% and that limit;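 further: parasites exposed to compound for two days anaerobically before the ATP read; on the % scale 0 is the no-effect control and ±100 the full control effect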
#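 Luminescence from cellular ATP indicates surviving trophozoites (100 cells/well) following 48 hrs anaerobic compound treatment at 37 deg C; signal develops 15-30 min at room temperature.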
# MCF10A rerep = A quantitative high throughput screen for small molecules that induce DNA re-replication in MCF 10a normal breast cells. MCF 10A DNA re-replication, Hoechst nuclear intensity, 48 h. Potency, µM (series often up to 46.1 µM), for the others: at the top dose activity, positive = re-replication, hits mostly activators. hit rate 2.9% among 350,000; further: potency means the concentration at half of the fitted maximal effect; % of control where 0% means no effect; nearly all actives have a fitted effect of over 50% in size
# IL1B secr inh = qHTS for Inhibitors of Inflammasome Signaling: IL-1-beta AlphaLISA Primary Screen; hit rate 4.7% among 360,000; AID 743279, 2014; activity change, % at 57.5 µM; THP-1 LPS/ATP IL-1B secretion, AlphaLISA, 16 h; hits give low values; in the data active means activity change below about -50%; inconclusive means mostly about -30% to -49%; further: on the % scale 0 is the no-effect control and ±100 the full control effect
#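 Secreted IL-1B measured by AlphaLISA bead assay after 16 h compound exposure of THP-1 cells; compounds (final up to 57.5 uM) added 1 h before LPS (250 ng/mL) and ATP (1.25 mM) stimulation; lower signal means less secretion.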
# Vif-A3F inh = qHTS for Inhibitors of Vif-A3F Interactions: qHTS; HeLa A3F-eYFP + Vif (tagged APOBEC3F with the HIV-1 protein that degrades it), YFP fluorescence increase; Potency, µM (series often up to 46.1 µM), for the others: at the top dose activity, negative = active; hit rate 0.2% among 390,000; AID 602313, 2012; further: potency means the concentration at half of the fitted maximal effect; % of control where 0% means no effect; nearly all actives have a fitted effect of over 65% in size
#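 Fluorescence increase (Ex 488/Em 500-530) after overnight compound treatment at 37 deg C flags inhibition of Vif-driven A3F-eYFP loss in stable HeLa A3F-eYFP/Vif cells seeded overnight beforehand.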
# Vif-A3G inh = qHTS for Inhibitors of Vif-A3G Interactions: qHTS. AID 602310, 2012. hit rate 0.076% among 410,000. Potency, µM (series often up to 46.1 µM), inactives show at the top dose activity, negative = active, hits mostly inhibitors. HeLa A3G-eYFP + Vif (tagged APOBEC3G with the HIV-1 protein that degrades it), YFP fluorescence, overnight; further: potency means the concentration at half of the fitted maximal effect; on the % scale 0 is the no-effect control and ±100 the full control effect; nearly all actives have a fitted effect of over 60% in size
# Target sequence (Q9HC16 whole entry, looked up): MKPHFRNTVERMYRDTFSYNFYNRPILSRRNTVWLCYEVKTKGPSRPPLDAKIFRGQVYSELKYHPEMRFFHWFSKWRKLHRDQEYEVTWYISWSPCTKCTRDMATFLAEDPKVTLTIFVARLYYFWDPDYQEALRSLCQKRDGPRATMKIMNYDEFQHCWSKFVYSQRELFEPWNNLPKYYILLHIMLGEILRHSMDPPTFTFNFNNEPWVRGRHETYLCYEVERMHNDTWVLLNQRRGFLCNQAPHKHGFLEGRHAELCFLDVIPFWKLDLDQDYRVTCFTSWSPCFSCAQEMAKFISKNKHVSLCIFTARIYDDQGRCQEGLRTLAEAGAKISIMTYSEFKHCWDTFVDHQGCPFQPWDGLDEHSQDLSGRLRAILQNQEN
#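 Read-out is eYFP fluorescence (Ex 488/Em 500-530) from Vif-expressing HeLa A3G-eYFP cells; more signal means A3G escaped Vif-mediated degradation. Cells plated overnight, compound pinned in, incubated overnight at 37 deg C.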
# SW480 rerep = A quantitative high throughput screen for small molecules that induce DNA re-replication in SW480 colon adenocarcinoma cells; Potency, µM (titrated, usually from 46.1 µM), for the others: at the top dose re-replication activation, actives largely listed as activators; SW480 DNA re-replication, Hoechst DNA content imaging, 48 h; hit rate 1.8% among 340,000; further: potency means the concentration at half of the fitted maximal effect; % of control where 0% means no effect; nearly all actives have a fitted effect of over 55% in size
#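 SW480 cells exposed to compounds for 48 hr at 37 C, 5% CO2, then Hoechst-stained 40 min. Nuclear DNA content imaged by fluorescence scanning (405 nm excitation, 500-530 nm emission); re-replication scored as increased high-intensity nuclei.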
# Numbers without * were called inactive; ? = inconclusive; / = not tested or not shown. Only some compounds are listed: those with a hit (about 6.9% of all), similar ones and a draw of the others. Unless noted, the call rests on the fitted dose curve; in most records, active means well fitted curve in the direction sought with a large enough effect; inconclusive means small, poorly fitted or top-dose-only effect, or another doubt; inactive means no such curve, though single readings can be large; an effect the other way counts as inactive or inconclusive.
SMILES,Giardia killer,MCF10A rerep,IL1B secr inh,Vif-A3F inh,Vif-A3G inh,SW480 rerep
Cc1ccc(NC(=O)CSCn2nnc3c(=O)[nH]c(Cc4ccc(F)cc4)nc32)c(C)c1,/,/,/,1%,1%,/
CC(C)C(OC(=O)C1=Cc2ccccc2OC1)C(=O)NCC1CCCO1 (stereo not given),-1,16µM*,16,-3%,0%,-8%
Cc1ccc(NC(=O)Cc2ccc(-n3c(C)nc4cccnc43)cc2)cc1C,/,/,/,1%,-2%,/
C#CCN(C[C@@H]1[C@@H](OC(=O)NC2CC2)[C@@H](OC(=O)NC2CC2)Cn2c(=O)n(CCCCCC)c(=O)n21)S(=O)(=O)c1ccc(C)cc1,/,/,-1,-4%,-4%,/
O=C(N/N=C/c1ccco1)C(O)c1ccccc1 (stereo not given),-8,2%,12,10%,1%,3%
Cc1ccc2nc(Nc3nc(CSc4nnc(C)s4)cc(=O)[nH]3)nc(C)c2c1,-10,1%,-88*,4%,2%,?
O=C(Nc1ccc(Br)cc1)c1cccc(S(=O)(=O)Nc2cnc3ccccc3c2)c1,49,?,?,7%,-6%,2%
CCOC(=O)CSC1=C(C#N)C(c2ccccc2OCC)C(C#N)C(=O)N1 (stereo not given),0,?,4,-2%,?,18µM*
COc1ccc(C(=O)c2sc(Nc3ccccc3)nc2C)cc1,7,?,-70*,12%,-1%,-1%
O=C(c1ccc(O)c(Br)c1)c1cc(Br)ccc1O,2,?,25,-9%,-2%,4%
O=C(C1=C[C@@H](c2ccccc2)C[C@@H](OCc2ccc(CO)cc2)O1)N1CCN(Cc2ccc3c(c2)OCO3)CC1,0,?,?,0%,-19%,?
CC(=O)Nc1cccc(NC(=O)C2(c3cccs3)CCOCC2)c1,/,/,/,-2%,2%,/
Cc1ccc(S(=O)(=O)N2C[C@H]3n4c(=O)ccc(=O)n4C[C@H](OC(=O)NCc4ccccc4F)[C@@]3(O)C2)cc1,/,/,-108*,3%,-20%,/
O=C1c2ccc(Cl)cc2S(=O)(=O)c2cccc(C(=O)N3CCN(c4ccc(Cl)cn4)CC3)c21,-13,?,-93*,1%,0%,?
Cc1ccccc1N1CCN(C(=O)c2cc(-c3ccccc3)nc3c2cnn3C(C)C)CC1,/,/,9,6%,2%,/
CCOc1ccc(CN2C(=O)c3ccccc3Sc3ccc(C(=O)NC4CCC(C)CC4)cc32)cc1 (stereo not given),/,/,/,-9%,-26%,/
COc1ccc(NC(=O)CC2C(=O)N(c3cccc(OC)c3)C(=O)N2Cc2ccc3c(c2)OCO3)cc1 (stereo not given),/,/,/,2%,-2%,/
COCc1cc(C)nc(SCC[N+](C)(C)CC(=O)Nc2cccc(C(F)(F)F)c2)c1C#N,16,11%,-51*,0%,-4%,-4%
CCn1nc2cc(C(=O)NCc3cc(C(F)(F)F)cc(C(F)(F)F)c3)ccc2c1OC,-4,-27%,-57*,-13%,-3%,-15%
COC(=O)c1c(NC(=O)C(Cl)Cl)sc2c1C(C(=O)OC)CC2 (stereo not given),-10,8.2µM*,0,6%,?,?
COc1ccc(N(C)S(=O)(=O)c2cccc(C(=O)NCC3CCCCC3)c2)cc1,-5,17%,-50*,6%,2%,24%
CC1CCc2sc(C(=O)NN=C3CCC(c4ccccc4)CC3)cc2C1 (stereo not given),-21,9%,-1,5%,0%,-7%
COC(=O)c1cc(=O)n(Cc2cccs2)c(=Nc2ccccc2)s1,-4,10µM*,-1,0%,-22%,6%
COc1ccc(N2CCN(C(=O)c3cc(S(=O)(=O)N4CCCCCC4)cn3C)CC2)cc1,/,/,/,-16%,1%,/
O=C(COC(=O)CC(c1ccccc1)c1ccccc1)NCc1ccc(Cl)cc1,4,?,-71*,-5%,-7%,?
SMILES,Giardia killer,MCF10A rerep,IL1B secr inh,Vif-A3F inh,Vif-A3G inh,SW480 rerep
CCC(=O)N1CCc2cc(S(=O)(=O)NCCC(=O)Nc3cc(C)ccc3OC)ccc21,/,/,/,-12%,-1%,/
CCOc1ccc(-c2cnc(NCc3cccc(Cl)c3)n2C)cc1,/,/,/,-5%,0%,/
Nc1ccccc1SSc1ccccc1N,-24,15%,-97*,-4%,-27%,6%
COc1ccc(-c2cn[nH]c2-c2ccc(OCc3ccccc3)cc2O)cc1,0,13µM*,-99*,14%,0%,?
O=C(/C=C/c1ccc(S(=O)(=O)N2CCOCC2)cc1)NCCc1ccc(C(F)(F)F)cc1,-19,11%,4,0%,-1%,8%
CCNC(=O)c1cnc2sc(N3CCC(C)CC3)nn2c1=O,/,/,/,-2%,1%,/
O=C1/C(=C/c2cccnc2)SC(=S)N1c1ccc(O)cc1,-13,?,-99*,0%,-13%,?
O=C(O)c1ccc(N/N=C/c2ccc(-c3ccc(Cl)cc3Cl)o2)cc1,8,?,4,?,-28%,23µM*
COc1ccc2c(c1)-c1c(ssc1=S)C(C)(C)N2S(=O)(=O)c1ccc(C)cc1,9,5.2µM*,10,-5%,?,7.3µM*
CCc1cccc2cc3c(N)c(C(=O)Nc4ccc(S(=O)(=O)N5CCCC5)cc4)sc3nc12,7,14%,-15,?,3.5µM*,1%
O=C(Nc1ccc(Cl)c(C(F)(F)F)c1)c1cc2nc(-c3ccc4c(c3)OCO4)cc(C(F)(F)F)n2n1,/,/,/,0%,-1%,/
CCOc1ccc2nc(NC(=O)c3cccc(-c4cc5ccccc5oc4=O)c3)sc2c1,5,?,-20,?,-20%,16µM*
COc1ccc(Cl)cc1NC(=O)c1cnc2sc(N3CCOCC3)nn2c1=O,/,/,/,4%,-2%,/
COc1c(C)cc(Br)cc1C(=O)Nc1ccccc1C,-3,1.5µM*,-9,-4%,-4%,-37%
CCN1CCN(C(=O)NC2CC(=O)N(c3ccc(OC)cc3)C2)CC1 (stereo not given),-24,0%,-69*,-1%,-5%,-10%
O=c1c2ccccc2nc(SCCN2CCCCC2)n1CCc1ccccc1,-5,?,-60*,-8%,3%,?
Cc1nn(CCC(=O)NNC(=S)NCC(C)C)c(C)c1Br,-3,-4%,12,-4%,1%,3.7µM*
Cc1cc(NC(=O)COc2cccnc2[N+](=O)[O-])no1,-26,-1%,-9,8%,-1%,-2%
Cc1cc(C)c(S(=O)(=O)Oc2ccccc2[N+](=O)[O-])c(C)c1,-3,6.5µM*,-4,2%,?,21µM*
Cc1nn(-c2ccccc2)c2c1N(CC(=O)NCc1ccc(N(C)C)cc1)C(=O)CS2,/,/,/,-1%,1%,/
CCOC(=O)c1c(C)[nH]c(CCC(=O)NCc2ccc(CC)cc2)c1C,/,/,/,-3%,1%,/

# Assay outcomes from PubChem.
